The list is not random: actives were taken first. Their share in the collection is about 7.5%.
FLuc counter – qHTS profiling assay for firefly luciferase inhibitor/activator using purifed enzyme and Km concentrations of substrates (counterscreen for miR-21 project). Luciferin 4-monooxygenase (Photinus pyralis), P08659. purified FLuc, Km substrates, luminescence inhibition. Potency, µM (series often up to 57.5 µM), most hits filed as inhibitors. 6.9% of 360,000 active; also: nearly all actives have a fitted effect of over 55% in size
Target sequence (P08659 whole entry, looked up): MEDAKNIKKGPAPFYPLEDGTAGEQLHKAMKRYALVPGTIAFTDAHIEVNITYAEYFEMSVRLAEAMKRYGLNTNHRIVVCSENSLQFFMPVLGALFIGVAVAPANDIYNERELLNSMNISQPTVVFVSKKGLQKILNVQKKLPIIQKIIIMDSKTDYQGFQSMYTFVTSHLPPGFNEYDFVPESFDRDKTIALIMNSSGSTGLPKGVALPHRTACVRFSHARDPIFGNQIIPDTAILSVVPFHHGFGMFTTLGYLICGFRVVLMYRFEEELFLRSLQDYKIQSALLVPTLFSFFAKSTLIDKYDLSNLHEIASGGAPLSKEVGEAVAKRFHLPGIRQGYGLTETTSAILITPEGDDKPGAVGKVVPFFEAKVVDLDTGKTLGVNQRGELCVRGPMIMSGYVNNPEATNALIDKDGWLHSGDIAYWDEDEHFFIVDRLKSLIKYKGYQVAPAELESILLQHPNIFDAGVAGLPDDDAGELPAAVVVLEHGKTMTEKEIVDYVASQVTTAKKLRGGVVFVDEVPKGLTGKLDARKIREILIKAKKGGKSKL
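Purified P. pyralis luciferase (10nM final) with 10uM D-luciferin and 10uM ATP (Km levels) in 50mM Tris acetate pH 7.5, 10mM Mg acetate, 0.01% Tween-20, 0.05% BSA; qHTS 6-point titration, ~60 µM downward; luminescence read.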
SMN2 splice up – qHTS Assay for Enhancers of SMN2 Splice Variant Expression; 2.8% of 210,000 active; AID 1458, 2008; Potency, µM (highest dose often 46.1 µM), most hits filed as activators; HEK293 SMN2-luciferase splicing reporter, luminescence, 30-36 h; also: nearly all actives have a fitted effect of over 55% in size
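HEK293 cells carry an SMN2 minigene-luciferase reporter in which exon 7 inclusion puts luciferase in frame. Cells were seeded at 2000 cells/well, attached for 10-12 hours, then exposed to compounds for 30-36 hours at 37C before ONE-Glo luminescence.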
ELG1 genotoxic – qHTS screen for small molecules that induce genotoxicity in human embryonic kidney (HEK293T) cells expressing luciferase-tagged ELG1; HEK293T ELG1-luciferase reporter, luminescence, 16 h; Potency, µM (titrated, usually from 46 µM), actives largely listed as activators; 1.3% of 330,000 active; AID 504466, 2011; also: nearly all actives have a fitted effect of over 60% in size
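Cells (2,000/well) expressing the ELG1-luciferase fusion are dosed by pin tool and kept 16 hr at 37 °C, 5% CO2. Signal comes from ONE-Glo luciferase reagent after 30 min at room temperature.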
Rab9 promoter act – qHTS Assay for Rab9 Promoter Activators. 2.8% of 320,000 active. Potency, µM (highest dose often 9.22 µM), hits mostly activators. Huh7 Rab9 promoter-luciferase reporter, luminescence, 24 h; also: nearly all actives have a fitted effect of over 60% in size
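Huh7 cells stably carrying Rab9 promoter–luciferase reporter, plated 1500 cells/well, compound added after 2 h and incubated 24 h at 37 °C; luciferase luminescence then read after 10 min with detection reagent.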
NPC1 promoter act – qHTS Assay for NPC1 Promoter Activators | Huh7 NPC1 promoter luciferase reporter, 24 h | Potency, µM (titrated, usually from 9.22 µM), most hits filed as activators | 2.4% of 320,000 active | AID 485313, 2010; also: nearly all actives have a fitted effect of over 60% in size
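Luminescence read-out of NPC1 promoter-driven luciferase in stably transfected Huh7 cells; compounds delivered in DMSO and left 24 h at 37C, 5% CO2, qHTS titration format.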
Luc counter – Counterscreen for Luciferase (Kinase-Glo TM) Inhibition; Potency, µM (top dose mostly 38.3 µM), hits mostly inhibitors; AID 1379, 2008; 0.28% of 200,000 active; Kinase-Glo luciferase, ATP luminescence, 8 min; also: nearly all actives have a fitted effect of over 60% in size
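Compounds were added to a substrate mix at pH 7.2 (50 mM imidazole, 10 uM ATP, within the enzyme's linear range), followed by Kinase-Glo detection reagent; luminescence was measured after 8 minutes at ambient temperature.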
Numbers stand for hits; i = inactive; ? = inconclusive; nt = no result shown; [ ] = dose if it differs, or a comment. Calls follow the shape of the dose curve; as a rule, active = well fitted curve in the direction sought with a large enough effect; inconclusive = small, poorly fitted or top-dose-only effect, or another doubt; inactive = no such curve, though single readings can be large; an effect the other way counts as inactive or inconclusive.

SMILES	FLuc counter	SMN2 splice up	ELG1 genotoxic	Rab9 promoter act	NPC1 promoter act	Luc counter
CCOC(=O)CSc1nnc(-c2ccc(OC)cc2)o1	16.9µM	i	nt	nt	nt	nt
CC(=O)Nc1ccc2c(c1)CCCC2	i	nt	i	i	i	nt
Cn1c(-n2cccc2)c(-c2c(-c3ccccc3)[nH]c3c2c(=O)[nH]c(=O)n3C)c(=O)[nH]c1=O	i	nt	nt	i	i	nt
O=C(Cc1ccccc1[N+](=O)[O-])OCC(=O)c1c[nH]c2ccccc12	10.7µM	nt	i	?	?	nt
COC(=O)c1ccc(-c2ccc(/C=N/NC(=O)CC3(C)OCCCO3)o2)cc1	?	11µM	i	?	?	i
CC(C)c1ccc(/C=C/C(=O)n2nnc3ccccc32)cc1	1.7µM	i	nt	nt	nt	i
Cc1c(C(=O)NCc2ccccc2Cl)sc2nc3n(c(=O)c12)CCCCC3	i	nt	nt	nt	nt	nt
CC(=O)Nc1ccc(C(=O)NCCc2ccccc2)cc1	?	16µM	?	?	?	i
CC(=C/C=C/C(C)=C/C=C/C=C(C)/C=C/C=C(C)/C=C/C(=O)O)/C=C/C(=O)O	nt	i	nt	nt	nt	nt
O=C(Nc1cccc(-c2cn3c(n2)SCC3)c1)c1ccc2ccccc2n1	3µM	13µM	?	0.4µM	0.28µM	i
Cc1cc2c3c(cccc3n1)C(=O)c1ccccc1-2	nt	i	nt	nt	nt	i
COc1cccc(NC(CNS(=O)(=O)c2ccc(Cl)cc2)c2ccccc2)c1 (stereo not given)	i	i	nt	nt	nt	nt
COC(=O)c1ccc(C(=O)OC)c(NC(=O)N2CC3CCCN3c3ccccc32)c1 (stereo not given)	i	nt	nt	nt	nt	nt
O=C(COC(=O)CCCSc1nc2ccccc2[nH]1)Nc1cccc(F)c1	13.5µM	nt	i	i	i	nt
Cc1ccsc1/C=N/NC(=O)c1ccccn1	8.49µM	11.2µM	?	2.51µM	2µM	?
COc1ccc(N2CC(NC(=O)c3ccc(Br)o3)CC2=O)cc1 (stereo not given)	i	nt	nt	nt	nt	nt
CN(C)c1ccc(N=Cc2nc(-c3ccccc3)oc2OC(=O)c2ccccc2)cc1	?	11.2µM	?	?	?	i
COc1cc(CNC23CC4CC(CC(C4)C2)C3)ccc1OCc1ccccc1	i	i	i	i	i	i
COc1ccc(Br)cc1S(=O)(=O)Nc1cc(-c2cn3ccccc3n2)ccc1C	?	i	nt	nt	nt	nt
CCCc1ccc(OC(=O)CSc2nnc(-c3cccs3)o2)cc1	i	nt	nt	nt	nt	nt
COc1cccc(N2CC(NC(=O)C3CC3)CC2=O)c1 (stereo not given)	i	nt	nt	nt	nt	nt
COc1ccc(-c2cc3c(=O)n(CC(=O)N4CCN(C)CC4)ncn3n2)cc1	2.4µM	nt	?	5µM	?	nt
CSc1cccc(NC(=O)c2cnccn2)c1	?	i	i	i	i	i
CCOC(=O)N1CCN(C(=O)c2ccc3c(c2)sc2nc(-c4ccccc4)cn23)CC1	21.3µM	i	i	3.16µM	3.55µM	i
O=C(N/N=C/c1ccc(N2CCOCC2)cc1)c1ccncc1	?	nt	i	i	i	nt
SMILES	FLuc counter	SMN2 splice up	ELG1 genotoxic	Rab9 promoter act	NPC1 promoter act	Luc counter
Clc1ccc(-c2cn3c(n2)-c2ccccc2C3)cc1Cl	0.849µM	1µM	?	2.51µM	3.55µM	?
C=CCn1cc(/C=N/Nc2nc3ccccc3[nH]2)c2ccccc21	5.4µM	i	i	i	i	i
Cc1cc2nn(-c3ccc(F)cc3)nc2cc1NC(=O)c1cccc([N+](=O)[O-])c1C	i	i	nt	nt	nt	nt
CC(C)(C)NC(=O)N1CCN(c2nc(-c3ccccc3)ns2)CC1	i	nt	i	3.55µM	?	nt
O=C(CSc1nc(-c2ccc(F)cc2)cs1)N1CCOCC1	?	i	18µM	?	i	i
CNC(=O)C1CN(C(=O)c2cccc(S(=O)(=O)N3c4ccccc4CC3C)c2)c2ccccc2O1 (stereo not given)	i	nt	i	i	i	nt
Cc1cccc(NC(=O)Cn2nnc3ccccc32)c1	?	i	?	2.8µM	2.8µM	i
COc1cccc(CNc2ccc3c(c2)ncn3C(C)C)c1OC	17µM	?	i	4µM	4µM	i
CN(C)/C=N/NC(=O)c1ccc(Cl)cc1	i	i	i	i	i	i
Cc1ccc(C(c2sc3nc(-c4ccco4)nn3c2O)N2CCCC2)cc1 (stereo not given)	i	nt	nt	nt	nt	nt
Clc1c(-c2nnc3n2CCC3)sc2ccccc12	21.3µM	i	i	i	i	i
CCc1ccc2oc(C(=O)Nc3nc(-c4ccccc4)ns3)c(C)c2c1	5.4µM	?	nt	nt	nt	nt
O=C(COc1ccccc1)NCCc1csc(-c2ccc(Cl)cc2)n1	i	nt	nt	nt	nt	nt
Cc1cc(C(=O)CSc2cccc[n+]2[O-])c(C)n1-c1ccccc1	1.7µM	1µM	?	0.45µM	0.45µM	i
O=C(O)c1cccc(NC(=O)c2cn(-c3ccccc3)nc2-c2ccc(F)cc2)c1	4.8µM	nt	i	i	i	nt
COc1ccccc1OCc1cc(C(=O)N2CC3C[C@@H]4CC2C[C@H](C3)C4)no1	17µM	nt	?	3.5µM	4.5µM	nt
O=C(Nc1ccccn1)C(=O)Nc1ccccn1	5.4µM	nt	4.6µM	1.3µM	1.4µM	nt
Cc1ccn2c(CCc3nnc4cc(C)ccn34)nnc2c1	nt	i[9.22 µM]	nt	nt	nt	i[7.66 µM]
Cc1ccc(O)c(C2=NCCNC(C(F)(F)F)=C2)c1	i	i	i	i	i	i
CN1N=C2c3ccccc3CCC2C1c1ccc(C(F)(F)F)cc1 (stereo not given)	?	nt	i	i	i	nt
O=C(NCCc1ccccc1)C1CCC(=O)N(Cc2ccc(Cl)cc2)C1 (stereo not given)	i	nt	i	i	i	nt
O=C(N/N=C/c1ccc(N2CCOCC2)cc1)c1ccccc1NS(=O)(=O)c1cccs1	?	i	i	i	i	i
O=C(COC(=O)c1cccnc1Cl)c1ccccc1	2.7µM	i	?	i	i	i
O=C(Nc1ccc(N2CCCCC2)cc1)c1ccc2ccccc2n1	4.8µM	i	?	2.8µM	?	i
O=C(CSC1=Nc2ccccc2C2=NC(CCC(=O)NC3CCCCC3)C(=O)N12)Nc1cccc(Cl)c1 (stereo not given)	i	nt	nt	nt	nt	nt
SMILES	FLuc counter	SMN2 splice up	ELG1 genotoxic	Rab9 promoter act	NPC1 promoter act	Luc counter
CCOc1ccc(NC(=O)n2ncc3c(C)cccc32)cc1	1.3µM	nt	?	1.4µM	0.45µM	nt
O=C(c1cc(-c2ccc(Br)cc2)n[nH]1)N1CCN(S(=O)(=O)c2ccc(Br)s2)CC1	i	nt	nt	nt	nt	nt
Cc1ccc(CN(C(=O)COc2cccc([N+](=O)[O-])c2)c2ccccn2)o1	i	nt	nt	nt	nt	nt
CCc1c(C)nc(SCC(=O)Nc2ccc3c(c2)OCCO3)[nH]c1=O	?	nt	i	i	i	i
CCN=c1scc(C)n1/N=C/c1ccc(O)c(O)c1O	3.4µM	i	i	i	i	i
Cc1cccc(C(=O)NCCc2ccccc2)c1	11µM	nt	4.6µM	1.3µM	1.4µM	nt
CCCn1nc(NC(=O)c2ccccn2)c2cc3cc(C)ccc3nc21	11µM	?	i	i	i	i

Screening results as filed in PubChem.
